# Inconclusive results are not listed. Activity calls are given as the source filed them. Calls come from the whole dose curve; as a rule, active = well fitted activation curve with a large enough effect in the signal ratio in the repeat runs (not every such curve was filed as active); inconclusive = weak or mixed curves, or effect the other way; inactive = no such curve, though single readings can be large or run the other way; the % refers to the signal ratio.
# Molecular target: Peroxisome proliferator-activated receptor gamma (Homo sapiens) (UniProt P37231)
# Sequence (P37231 whole entry, looked up): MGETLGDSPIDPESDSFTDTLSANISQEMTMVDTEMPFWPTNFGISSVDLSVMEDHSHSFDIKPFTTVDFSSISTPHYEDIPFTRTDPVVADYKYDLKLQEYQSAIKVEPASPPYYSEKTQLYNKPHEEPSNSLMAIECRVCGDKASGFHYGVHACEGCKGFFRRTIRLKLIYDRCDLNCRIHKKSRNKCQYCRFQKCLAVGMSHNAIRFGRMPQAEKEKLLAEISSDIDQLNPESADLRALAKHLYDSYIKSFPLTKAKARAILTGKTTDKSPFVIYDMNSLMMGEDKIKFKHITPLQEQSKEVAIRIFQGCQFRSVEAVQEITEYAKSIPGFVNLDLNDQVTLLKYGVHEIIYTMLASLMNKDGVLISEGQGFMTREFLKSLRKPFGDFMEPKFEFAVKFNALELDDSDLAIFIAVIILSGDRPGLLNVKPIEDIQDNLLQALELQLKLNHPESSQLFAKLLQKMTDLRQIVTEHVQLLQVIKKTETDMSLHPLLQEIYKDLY
# Test: qHTS assay to identify small molecule agonists of the peroxisome proliferator-activated receptor gamma (PPARg) signaling pathway (AID 743094)
# Conditions: HEK293H PPARg-UAS-bla, beta-lactamase FRET ratio, 17 h; series mostly up to 57 µM
# Text: U.S. Tox21 Program National Center for Advancing Translational Sciences [NCATS] NIH Chemical Genomics Center [NCGC] U.S. Environmental Protection Agency [EPA] National Institutes of Environmental Health Sciences [NIEHS] National Toxicology Program [NTP] U.S. Food and Drug Administration [FDA] Tox21 Assay Overview: The peroxisome proliferator-activated receptors (PPARs) are lipid-activated transcription factors of the nuclear receptor superfamily with three distinct subtypes namely PPAR alpha, PPAR delta (also called PPAR beta) and PPAR gamma (PPARg). All these subtypes heterodimerize with Retinoid X receptor (RXR) and these heterodimers regulate transcription of various genes. PPAR-gamma receptor (glitazone receptor) is involved in the regulation of glucose and lipid metabolism. To identify the compounds that activate PPAR-gamma signaling, GeneBLAzer PPAR gamma UAS-bla HEK293H cell line (Invitrogen, Carlsbad, CA, USA) containing a beta-lactamase reporter gene under control of the control of an upstream activator sequence (UAS) stably integrated into HEK293H cells was used to screen Tox21 compound library.
# Tox21 Assay Protocol Summary: PPARg-bla cells were dispensed at 3000 cells/6uL/well in 1536-well black wall/clear bottom plates using a Multidrop Combi (Thermo Fisher Scientific, Waltham, MA) dispenser. After the assay plates were incubated at 37C and 5% CO2 for 5 h, 23 nL of compounds dissolved in DMSO, positive controls or DMSO only was transferred to the assay plate by a Pintool station (Kalypsys, San Diego, CA). The assay plates were incubated at 37C for 17 h. After 1 uL of LiveBLAzerTM B/G FRET substrate was added using a Bioraptr Flying Reagent Dispenser (FRD) workstation (Beckman Coulter, Indianapolis, IN, USA), the plates were incubated at room temperature for 1 h, and fluorescence intensity was measured by an Envision plate reader (PerkinElmer, Shelton, CT).
row,Structure (SMILES),outcome
1,O=C(O)C(Cl)Cl,inactive
2,O=C(O)C(Cl)(Cl)Cl,inactive
3,Nc1ccc(-c2ccc(N)c(Cl)c2)cc1Cl,inactive
4,CCCCCCCCCCn1cc[n+](C)c1,inactive
5,O=c1[nH]c(=O)n(Cl)c(=O)n1Cl,inactive
6,C=CCOC(Cn1ccnc1)c1ccc(Cl)cc1Cl (configuration not stated),inactive
7,COCC(=O)N(c1c(C)cccc1C)C(C)C(=O)OC (configuration not stated),inactive
8,CC[n+]1ccccc1,inactive
9,COc1ccc(N)cc1,inactive
10,CN(C)[C@@H]1C(=O)C(C(N)=O)=C(O)[C@@]2(O)C(=O)C3=C(O)c4c(O)cccc4[C@@](C)(O)[C@H]3[C@H](O)[C@@H]12,inactive
11,O=[N+]([O-])c1ccccc1O,inactive
12,Nc1ccc(-c2ccc(N)cc2)cc1,inactive
13,CC(Cl)(Cl)C(=O)O,inactive
14,Oc1ccccc1-c1ccccc1,inactive
15,Cc1cc(Cl)ccc1OCC(=O)O,inactive
16,COc1ccccc1N,inactive
17,O=c1nc(O)n(Cl)c(=O)n1Cl,inactive
18,Nc1ccc(Cl)cc1,inactive
19,CNC,inactive

row,Structure (SMILES),outcome
1,O=C(O)CCl,inactive
2,O=P1(N(CCCl)CCCl)NCCCO1 (configuration not stated),inactive
3,CCC(=O)C(CC(C)N(C)C)(c1ccccc1)c1ccccc1 (configuration not stated),inactive
4,Cc1cc(Cl)ccc1N,inactive
5,C[N+](C)(C)Cc1ccccc1,inactive
6,CCOP(=S)(OCC)Oc1ccc2c(C)c(Cl)c(=O)oc2c1,inactive
7,C[C@]12CCC(=O)C=C1CC[C@@H]1[C@@H]2CC[C@]2(C)C(=O)CC[C@@H]12,inactive
8,CCCn1cc[n+](C)c1,inactive
9,C1CCC(NC2CCCCC2)CC1,inactive
10,Nc1ccccc1,inactive
11,O=C(O)CC(O)(CC(=O)O)C(=O)O,inactive
12,CCNc1nc(Cl)nc(NCC)n1,inactive
13,COP(=O)(OC)OC=C(Cl)Cl,inactive
14,OCCOc1ccccc1,inactive
15,CCn1cc[n+](C)c1C,inactive
16,Cc1cc(-c2ccc(N)c(C)c2)ccc1N,inactive
17,CCCCCCCCCCCCCCCCn1cc[n+](C)c1,inactive
18,COP(=O)(OC)C(O)C(Cl)(Cl)Cl (configuration not stated),inactive

# Reference: PubChem BioAssay (Tox21)
